MITF inh: MITF inhibitors, primary screen, biochemical, AlphaScreen, human; inhibition, % at 2.6 µM; AlphaScreen MITF homodimerization, bead proximity signal; actives 0.91% (n = 650,000); Microphthalmia-associated transcription factor (Homo sapiens), O75030; in the data active means inhibition above about 50%;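 further: 0% = vehicle wells with protein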
GPR151 activ: activators of human GPR151, primary screen, cell-based, PathHunter beta-arrestin, luminescence | activation, % at 11.2 µM | actives 1% (n = 650,000) | PathHunter beta-arrestin GPR151 cells | AID 1508602, 2020 | G-protein coupled receptor 151 (Homo sapiens), Q8TDV0; in the data active means activation above about 4.9%;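 further: 0% = median of compound wells and 100% = cells with positive control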
Target sequence (Q8TDV0 whole entry, looked up): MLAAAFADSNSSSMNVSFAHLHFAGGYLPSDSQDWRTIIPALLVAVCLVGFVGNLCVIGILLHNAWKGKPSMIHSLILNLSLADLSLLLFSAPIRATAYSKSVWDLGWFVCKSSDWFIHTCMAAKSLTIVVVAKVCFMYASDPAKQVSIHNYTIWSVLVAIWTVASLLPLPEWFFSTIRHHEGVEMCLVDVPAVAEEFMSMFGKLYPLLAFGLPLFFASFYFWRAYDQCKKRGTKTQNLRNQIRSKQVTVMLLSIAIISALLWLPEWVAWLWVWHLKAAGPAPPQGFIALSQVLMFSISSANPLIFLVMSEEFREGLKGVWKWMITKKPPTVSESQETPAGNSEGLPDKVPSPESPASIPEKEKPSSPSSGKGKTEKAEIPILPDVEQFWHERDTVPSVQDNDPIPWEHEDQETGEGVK
TEAD-YAP block: TEAD-YAP interaction inhibition, primary screen, TEAD-YAP interaction inhibitor project, luminescence, HEK-TIYL cells. TEAD-Gal4/YAP UAS-luciferase luminescence. inhibition, % at 9.12 µM. actives 1.4% (n = 640,000); in the data active means inhibition above about 32%;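 further: 0% = median of test compound wells and 100% = reference inhibitor wells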
FBW7 activator: FBW7 E3 ligase activators, primary screen, biochemical, AlphaScreen, human; normalized activity (activation), % at 26.1 µM; AlphaScreen FBW7–phospho-cyclin E peptide binding, activator screen; AID 1259310, 2017; actives 0.13% (n = 650,000); F-box/WD repeat-containing protein 7 (Homo sapiens), Q969H0; in the data active means normalized activity above about 1.9%;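 further: purified mutant Fbw7 with reduced substrate affinity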
GPR151 confirm: GPR151 activators, triplicate retest, confirmation, cell-based, PathHunter beta-arrestin, luminescence. shares compounds with GPR151 activ. GPR151 PathHunter beta-arrestin cells, 90 min; % of EA-reagent control over plate median. activation, % at 11.2 µM. 6,700 tested, under 10 active. AID 1508609, 2020;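 active means mean percent activation across replicates above the confirmation screen cutoff of 4.91%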
GPR119 counter: GPR119 activators in beta-arrestin cells, counter-screen for GPR151 activator project, cell-based, PathHunter beta-arrestin, luminescence, triplicate; shares compounds with GPR151 activ; 90 min; 0 = compound-well median, 100 = enzyme-acceptor control; activation, % at 11.2 µM; actives 0.3% (n = 6,700); AID 1508611, 2020;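 active means mean percent activation in the counterscreen above 29.09%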;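 further: counterscreen on off-target GPR119 to flag nonselective hits from the GPR151 activator screen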
* = called active by the depositor; nt = not tested or not shown; ! = repeats disagree. Hits are enriched below; roughly 3.5% of the tested compounds scored in any of these assays.

SMILES	MITF inh	GPR151 activ	TEAD-YAP block	FBW7 activator	GPR151 confirm	GPR119 counter
O=C(O)c1ccc(Nn2c(=S)[nH]c3ccccc3c2=O)cc1	5	5.0*	-1	0	0	-12
CCCCOc1ccc(/C=C/C(=O)N2CCCCC2)cc1	3	5.6*	-38	0	1	-7
Clc1cc(NCCN2CCOCC2)ncn1	12	5.7*!	6	0	1	-4
O=C(/C=C/c1cccs1)Nc1cc([N+](=O)[O-])ccc1Cl	15	1	-1	0	nt	nt
COc1cc(C(=O)Nc2cc(C(F)(F)F)ccc2Cl)ccc1Oc1ccc(C(F)(F)F)cc1[N+](=O)[O-]	10	-1	4	0	nt	nt
O=C(Nc1cccc([N+](=O)[O-])c1)c1cccc(S(=O)(=O)Nc2cccc(F)c2)c1	-16	0	16	0	nt	nt
COc1ccc(-c2nc(=S)c3c(n2-c2ccc(OC)cc2)CCCC3)cc1	-1	-2	-4	0	nt	nt
CCCCOc1ccc(C(=O)N/C(=C/c2cccc(F)c2)C(=O)N2CC3CC(C2)c2cccc(=O)n2C3)cc1 (centres undefined)	17	0	5	0	nt	nt
O=C(NS(=O)(=O)c1ccccc1)c1cccc(Br)c1	12	5.9*	1	0	0	-18
CON(C)C(=O)c1ccc2c(c1)CC(c1nc3ccc(-c4ccnc(N)n4)cc3[nH]1)CO2 (centres undefined)	25	-1	11	0	nt	nt
CC(C)NCCOCCOc1cccc(Cl)c1	42	8.4*	6	0	-1	-13
Cc1nnc(NC(=O)CN2CCC(O)(c3ccc(F)cc3)CC2)s1	-2	6.8*	2	0	0	6
CC(C)C(NC(=O)C1CCCCC1)C(=O)Nc1ccncc1 (centres undefined)	-2	5.6*	6	0	0	9
Nc1cccc(-c2nc(NC3CCN(Cc4ccccc4)CC3)c3ncn(Cc4ccc(C(F)(F)F)cc4)c3n2)c1	-1	-1	-2	0	nt	nt
CCOC(=O)c1ccc(N=Cc2c(O)n(-c3cccc(OC)c3)c(=O)[nH]c2=O)cc1	-2	1	-4	0	nt	nt
COc1ccccc1N1CCN(C(=O)CSc2nc(N)cc(=O)[nH]2)CC1	12	-1	13	0	nt	nt
COc1ccc(/C=C/C(=O)Nc2nnc(C(C)(C)C)s2)cc1	3	2	-1	0	nt	nt
CCOc1ccc(/C=C2\SC(=S)N(C(CC)C(=O)O)C2=O)cc1 (centres undefined)	-10	6.0*	-6	0	0	6
CC(=O)/C=C(\C)N1N=C(c2ccccc2)CC1c1cccc([N+](=O)[O-])c1 (centres undefined)	-26	0	-48	0	nt	nt
CN(C)CCNc1nc(-c2ccccc2)nc2ccccc12	-2	0	-14	0	nt	nt
CN1CCC(=NNC(=O)c2ccccc2)CC1	19	-2	-50	0	nt	nt
CC1CN(C(=O)CCC(=O)N2CCOCC2)c2ccccc2O1 (centres undefined)	4	8.3*	8	0	-1	-19
COCCCNC(=O)C1c2ccccc2C(=O)N2CCc3cc(OC)c(OC)cc3C12 (centres undefined)	2	0	-9	0	nt	nt
CCCOC(=O)c1c(NC(=O)/C=C/C(=O)O)sc2c1CCCCC2	-2	4	20	0	nt	nt
O=C1C(c2ccc(F)cc2)N(C2CCCCCCC2)C(=O)CN1C1CCCCCC1 (centres undefined)	4	8.2*	-4	1	-1	0
SMILES	MITF inh	GPR151 activ	TEAD-YAP block	FBW7 activator	GPR151 confirm	GPR119 counter
CCOC(=O)c1cnc2c(C)c(Cl)ccc2c1Nc1cccc(Cl)c1	4	0	0	2	nt	nt
COc1ccccc1NC(=O)c1sc2ncnc(N3CCOCC3)c2c1C	6	0	6	0	nt	nt
Cc1ccc(NC(=O)CSc2nc3ccccc3c(=O)n2CCCN2CCN(c3cccc(Cl)c3)CC2)cc1	15	0	-5	0	nt	nt
CCOC(=O)/C(C#N)=C/Nc1ccccc1NS(=O)(=O)c1ccc(C)c(C)c1	2	5.5*	-3	0	-1	-16
NS(=O)(=O)c1ccc(CCNC(=O)C(=O)Nc2ccccc2F)cc1	-5	7.1*	-2	0	-1	-7
Nc1c(C(=O)O)[nH]c(=O)[nH]c1=O	18	5.1*	4	0	0	-8
CN(C)CCNC(=O)C(=O)NCC1OCCN1S(=O)(=O)c1cccs1 (centres undefined)	-16	6.3*	6	1	0	4
COc1ccc(/C=C/C(=O)Nc2sc3c(c2C(=O)NCc2cccnc2)CCCC3)cc1	6	6.7*	6	0	1	-6
COc1ccc(-c2cc(C(=O)NN)c3cc(Br)ccc3n2)cc1	12	5.0*	1	0	-1	-7
Cc1ccc(C(=O)CSc2nnc(-c3ccccc3N)n2C)cc1	-4	5.9*	-10	0	0	-7
COc1ccccc1OCC(=O)Nc1ncc(Cc2ccc(Br)cc2)s1	11	3	4	1	nt	nt
COc1ccc2ccc(OC)c(/C=C3\NC(=O)N(Cc4ccc(Cl)cc4)C3=O)c2c1	7	4.9*	0	0	0	6
CC(Oc1c(Cl)cccc1Cl)C1=NCCN1 (centres undefined)	-1	4.9*!	7	1	0	2
COCCN1CCCc2ccc(NS(=O)(=O)c3cc(C)ccc3C)cc21	-1	5.2*	15	0	0	3
O=C(N[C@@H](Cc1ccccc1)C(=O)O)c1ccc(Cl)cc1Cl	11	5.0*	1	0	0	2
O=S(=O)(c1ccc(F)cc1)N(CCCN1CCOCC1)Cc1cccs1	28	1	-8	0	nt	nt
COc1ccc(NC(=O)C2C3CCC(C3=C(C)C)C2C(=O)O)cc1 (centres undefined)	-5	5.5*	-5	0	2	21
O=C(O)c1ccccc1-c1ccc2cccnc2n1	4	0	1	0	nt	nt
CCOC(=O)c1sc(N2C(=O)C(=O)/C(=C(/O)c3ccccc3)C2c2cccc(Oc3ccccc3)c2)nc1C (centres undefined)	-5	-1	-3	0	nt	nt
OC(CNC1CCCC1)COc1ccc(OCC(O)CNC2CCCC2)cc1 (centres undefined)	5	3	9	0	nt	nt
O=C(O)CSc1nc2ccccc2n1CCOc1ccccc1	-2	6.4*	5	0	0	3

From PubChem
